Screens from PubChem BioAssay.
Most compounds without a hit are left out; they make up all but 6.9% or so of the library.
BAZ2B inh: qHTS Assay for Inhibitors of BAZ2B; Bromodomain adjacent to zinc finger domain protein 2B (Homo sapiens), Q9UIF8; AlphaScreen BAZ2B-H3K14Ac peptide displacement; Potency, µM (series often up to 114 µM), without a hit: at the top dose activity change, negative = inhibition, hits mostly inhibitors; 360,000 tested, 4.4% active; AID 504333, 2011; further: on the % scale 0 is the no-effect control and ±100 the full control effect; nearly all actives have a fitted effect of over 60% in size
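AlphaScreen displacement of biotin-H3(5-23)K14Ac peptide (50 nM final) from BAZ2B (50 nM final) in PBS pH 7.4, 0.01% Tween-20; complex preformed 30 min RT, then compounds (top 110 uM) 30 min RT, beads 20 min dark.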
HP1b binding inh: HTS for Inhibitors of HP1-beta Chromodomain Interactions with Methylated Histone Tails. Chromobox protein homolog 1 (Homo sapiens), P83916. AlphaScreen HP1-beta / biotin-H3K9me3 peptide binding. Potency, µM (highest dose often 114 µM), without a hit: top-dose activity change, negative = inhibition, most hits filed as inhibitors. 390,000 tested, 0.56% active. AID 540317, 2011; further: nearly all actives have a fitted effect of over 70% in size
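AlphaScreen: HP1-beta (50 nM) preformed 30 min with biotin-H3(1-18)K9me3 peptide (50 nM) in PBS pH 7.4, 0.01% Tween-20. Compound added for 30 min at RT, then streptavidin donor/nickel chelate acceptor beads (10 ug/mL) for 30 min.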
VDR inh: Inhibitors of the vitamin D receptor (VDR): qHTS; 400,000 tested, 0.93% active; AID 504847, 2011; VDR-SRC2-3 peptide fluorescence polarization, 2 h; Potency, µM, for the others: max response, negative = inhibition, usual class: inhibitors; further: on the % scale 0 is the no-effect control and ±100 the full control effect
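The screen uses fluorescence polarization to detect compounds that interfere with recruitment of the SRC2-3 coactivator peptide to VDR; plates are read after 2 h at room temperature.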
JMJD2A Tudor: qHTS Assay for Inhibitors of JMJD2A-Tudor Domain | Lysine-specific demethylase 4A (Homo sapiens), O75164 | AlphaScreen JMJD2A-Tudor / H3K4me3 peptide binding | Potency, µM (titrated, usually from 114 µM), inactives show at the highest dose activity change, negative = inhibition, most hits filed as inhibitors | 390,000 tested, 4.4% active | AID 504339, 2011; further: on the % scale 0 is the no-effect control and ±100 the full control effect; nearly all actives have a fitted effect of over 50% in size
PLK1 PBD inh: qHTS for Inhibitors of PLK1-PDB (polo-like kinase 1 - polo-box domain): Primary Screen. Plk1 PBD binding of FITC phosphopeptide, fluorescence polarization. Potency, µM, inactives show max response, negative = inhibition, actives largely listed as inhibitors. 360,000 tested, 2.8% active; further: series mostly up to about 57 µM; on the % scale 0 is the no-effect control and ±100 the full control effect; nearly all actives have a fitted effect of over 65% in size
L3MBTL1 inh: qHTS Assay for the Inhibitors of L3MBTL1 | Lethal(3)malignant brain tumor-like protein 1 (Homo sapiens), Q9Y468 | AlphaScreen L3MBTL1–H3K9me1 peptide binding | Potency, µM (titrated, usually from 57.1 µM), for the others: at the top dose activity, negative = inhibition, hits mostly inhibitors | 230,000 tested, 0.66% active | AID 485360, 2010; further: on the % scale 0 is the no-effect control and ±100 the full control effect; nearly all actives have a fitted effect of over 60% in size
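L3MBTL1 50 nM + b-AHA-H3(1-15)K9me1 75 nM, 30 min RT; compound added, 30 min RT; streptavidin donor/Ni-chelate acceptor beads 10 ug/mL each final, 30 min RT dark; AlphaScreen read.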
The depositor's hits bear a star; [ ] = dose if it differs, or a comment. The call rests on the fitted dose curve; in most records, active means well fitted curve in the direction sought with a large enough effect; inconclusive means small, poorly fitted or top-dose-only effect, or another doubt; inactive means no such curve, though single readings can be large; an effect the other way counts as inactive or inconclusive. Potency means the concentration at half of the fitted maximal effect.

How did Cc1ccccc1CNC(=O)C(C)Sc1ccccc1 (centres undefined) do in these assays?
PLK1 PBD inh: -8%

How did Oc1ccc(Br)cc1-c1cc(-c2ccco2)[nH]n1 do in these assays?
BAZ2B inh: inconclusive; HP1b binding inh: -23%; VDR inh: 13%; JMJD2A Tudor: inconclusive; PLK1 PBD inh: -10%

Results for O=C(CSc1nnc(CNC(=O)c2cccs2)o1)Nc1ccccc1C(F)(F)F ?
BAZ2B inh: -6%; HP1b binding inh: 47%; VDR inh: 7%; JMJD2A Tudor: -8%; PLK1 PBD inh: -8%

What do the screens show for `CN1CCN(c2nc3ccccc3nc2C(C#N)C(=O)OC2CCCCC2)CC1` (centres undefined)?
BAZ2B inh: 56µM*; HP1b binding inh: -7%; VDR inh: -23%; JMJD2A Tudor: -34%; PLK1 PBD inh: -9%; L3MBTL1 inh: -12%

What do the screens show for `Cc1cccc(N2CCN(C(=O)c3[nH]c(C(F)(F)F)nc3-c3ccccc3)CC2)c1C`?
PLK1 PBD inh: -3%

How did O=C(O)c1ccc(Cn2cc(/C=C\[N+](=O)[O-])c3ccccc32)o1 do in these assays?
BAZ2B inh: inconclusive; HP1b binding inh: 6%; VDR inh: 13µM*; JMJD2A Tudor: -24%; PLK1 PBD inh: 27µM*; L3MBTL1 inh: -19%

How did CCCCNC(=O)C1(C)CCCCN1C(=O)c1ccc(OC)c(C(F)(F)F)c1 (centres undefined) do in these assays?
PLK1 PBD inh: 3%

How did O=S(=O)(O)c1cc(O)c2c(O)c(N=Nc3cc(Cl)ccc3O)c(S(=O)(=O)O)cc2c1 do in these assays?
BAZ2B inh: 11µM*; HP1b binding inh: 20µM*; VDR inh: inconclusive; JMJD2A Tudor: 10µM*; PLK1 PBD inh: 24µM*

What do the screens show for `Cc1cc(NC(=O)C2CCN(S(=O)(=O)c3cccs3)CC2)no1`?
BAZ2B inh: 5%; HP1b binding inh: 31%; VDR inh: -15%; JMJD2A Tudor: -9%[11.4 µM]; PLK1 PBD inh: -17%; L3MBTL1 inh: -2%

What do the screens show for `CC(=O)Nc1nnc(-c2ccc(Cl)s2)o1`?
BAZ2B inh: -31%; HP1b binding inh: 20%; VDR inh: 2%; JMJD2A Tudor: -28%; PLK1 PBD inh: -14%; L3MBTL1 inh: -13%

What do the screens show for `COc1cccc2sc(N3CCN(C(=O)CCS(=O)(=O)c4ccc(F)cc4)CC3)nc12`?
BAZ2B inh: -5%; HP1b binding inh: 0%; VDR inh: 8%; JMJD2A Tudor: -12%

Results for COC(=O)c1ccc(C(=O)O)nc1 ?
BAZ2B inh: 18µM*; HP1b binding inh: inconclusive; VDR inh: -6%; JMJD2A Tudor: 13µM*; PLK1 PBD inh: -8%; L3MBTL1 inh: inconclusive

How did O=C(NN1CCOCC1)c1ccc(Cl)c([N+](=O)[O-])c1 do in these assays?
BAZ2B inh: -2%; HP1b binding inh: 41%; VDR inh: 122%; JMJD2A Tudor: -2%; PLK1 PBD inh: -7%

How did Cc1cccc(NC(c2cccc(Cl)c2)c2ccc3cccnc3c2O)n1 (centres undefined) do in these assays?
BAZ2B inh: 10µM*; HP1b binding inh: 31%; VDR inh: -5%; JMJD2A Tudor: 16µM*

How did COc1ccc(Cl)cc1Nc1sc(C(=O)c2ccccc2)c(N)c1C(=O)Nc1ccccc1 do in these assays?
BAZ2B inh: inconclusive; HP1b binding inh: inconclusive; VDR inh: -17%; JMJD2A Tudor: inconclusive

How did COc1ccc(CCC(C(O)C(F)(F)F)S(=O)c2ccccc2)cc1 (centres undefined) do in these assays?
BAZ2B inh: 8%; HP1b binding inh: 5%; VDR inh: -6%; JMJD2A Tudor: 40µM*; PLK1 PBD inh: inconclusive; L3MBTL1 inh: 1%

What do the screens show for `Cc1ccc(-c2ccc(SCC(=O)N3CCCc4ccccc43)nn2)cc1`?
BAZ2B inh: inconclusive; L3MBTL1 inh: -10%

What do the screens show for `O=C(NNC(=O)c1ccccc1[N+](=O)[O-])c1ccc(NC(=O)c2ccccc2)cc1`?
BAZ2B inh: 0%; HP1b binding inh: 20%; VDR inh: -19%; JMJD2A Tudor: -20%; PLK1 PBD inh: -9%

Results for Cc1[nH]c2ccccc2c1/C=N/Nc1nc(Nc2ccc(F)cc2)nc(N2CCOCC2)n1 ?
BAZ2B inh: 50µM*; HP1b binding inh: -18%; VDR inh: 1%; JMJD2A Tudor: 10%[11.4 µM]; PLK1 PBD inh: inconclusive; L3MBTL1 inh: inconclusive

How did CCOc1ccc(OCCCCn2ccnc2)cc1 do in these assays?
BAZ2B inh: 50µM*; HP1b binding inh: inconclusive; VDR inh: -2%; JMJD2A Tudor: 20µM*; PLK1 PBD inh: 29%; L3MBTL1 inh: -9%

How did Cc1ccc(C)c(OCC(O)CN2C(C)CCCC2C)c1 (centres undefined) do in these assays?
BAZ2B inh: -3%; HP1b binding inh: -8%; VDR inh: -12%; JMJD2A Tudor: -17%[11.4 µM]; PLK1 PBD inh: 12µM*; L3MBTL1 inh: 9%

Results for CC1CCCC/C1=N/Nc1ccc([N+](=O)[O-])cc1[N+](=O)[O-] (centres undefined) ?
BAZ2B inh: inconclusive; HP1b binding inh: -60%; VDR inh: -13%; JMJD2A Tudor: 50µM*; PLK1 PBD inh: -1%

Results for O=[N+]([O-])c1ccc(NN=Cc2ccc(O)cc2O)nc1 ?
HP1b binding inh: 10%[57 µM]; VDR inh: -16%; JMJD2A Tudor: -16%; PLK1 PBD inh: -2%

Results for O=C1NC(=Nc2ccccc2)/C(=C/c2ccco2)S1 ?
BAZ2B inh: 50µM*; HP1b binding inh: 22%; VDR inh: -11%; JMJD2A Tudor: -29%; PLK1 PBD inh: -9%; L3MBTL1 inh: -18%

Results for COc1cc(OC)c(OC)cc1CN1CCN(S(=O)(=O)c2ccc(NC(C)=O)cc2)CC1 ?
BAZ2B inh: 50µM*; HP1b binding inh: inconclusive; VDR inh: -15%; JMJD2A Tudor: 1µM*; PLK1 PBD inh: -12%; L3MBTL1 inh: 5%

How did CCC(=O)Nc1ccc2nc(SCCOc3ccc(C)cc3OC)sc2c1 do in these assays?
BAZ2B inh: -23%; HP1b binding inh: 30%; VDR inh: 1%; JMJD2A Tudor: 5%

What do the screens show for `CC#CCN1c2ccccc2[C@]23C[C@@H](C(=O)OC)N(C(=O)NCCBr)C2=NC(C(=O)OC)=C(C(=O)OC)[C@H]13`?
HP1b binding inh: 12%; VDR inh: 1%; JMJD2A Tudor: -21%; PLK1 PBD inh: -2%
